PKM2 inh – inhibitors of human pyruvate kinase M2. P14618. purified PKM2, ATP generation, Kinase-Glo luminescence. Potency, µM (top dose mostly 57.5 µM), most hits filed as inhibitors. hit rate 0.058% among 260,000. AID 1634; active = well fitted inhibition curve with a large enough effect; note: nearly all actives have a fitted effect of over 60% in size
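Enzyme run at intermediate activity with final 0.1 mM ADP, 0.5 mM PEP (50 mM imidazole pH7.2, 50 mM KCl, 7 mM MgCl2), incubated 1 h at r.t. ATP formed read by Kinase-Glo luminescence, normalized to no-enzyme (full inhibition) and uninhibited wells.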
Each line names hits and unclear results; the compound was inactive in the other large screens. Many of the other results were omitted from the sample, so hits are more common in it than they were.

NP(=O)(OCCCc1ccccc1)Oc1ccccc1Cl (stereo not drawn)	none
CSc1nc2ccccc2n1C(=O)Oc1ccccc1	none
CC(=NCc1ccco1)c1c(O)n(-c2ccccc2)c(=O)[nH]c1=O	none
Cc1cc2c(C(C)C)c(O)c(O)c(C=O)c2c(O)c1-c1c(C)cc2c(C(C)C)c(O)c(O)c(C=O)c2c1O	none
S=P(Nn1cnnc1)(c1ccc(Br)cc1)c1ccc(Br)cc1	none
CN(C)C(=S)SSC(=S)N(C)C	PKM2 inh 14µM
CC(=O)Nc1ccc(N(C(=O)Cn2nnc3ccccc32)C(C(=O)NC2CCCC2)c2ccc(O)c(O)c2)cc1 (stereo not drawn)	none
O=C1NC(=O)N(CCC2=CCCCC2)C(=O)/C1=C/c1cccs1	none
O=C(Nc1cccnc1)C1CCN(S(=O)(=O)c2cccs2)CC1	none
CN(C)C(=O)Oc1ccc(OCc2nc3ccccc3[nH]2)cc1	PKM2 inh 11µM

Screening data as filed in PubChem BioAssay.
